# Data taken from the supplement of paper PMC6555819.
# Key:
# Experiment in all cases: PBM binding z-score (relative to random genomic background probes); higher = stronger binding; sequences stand for … in GC…GCGATTGACAGCGTAGAATGAAGG
# [1] = tested on: FXR:RXRa (NR concentration 270 nM, RXRa partner concentration 90 nM)
# In short: (§1)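 Each nuclear receptor dimer, without ligand, was incubated for 1 h on custom Agilent 4×180K protein-binding microarrays. Binding was detected with antibodies against each partner (one per run), and scanned fluorescence was regression-normalized. The binding z-scores are referenced to random human genomic background probes.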
# [2] = tested on: LXRa:RXRa (NR concentration 270 nM, RXRa partner concentration 90 nM)
# In short: as §1
# [3] = tested on: LXRa homodimer (NR concentration 270 nM)
# In short: as §1
# [4] = tested on: LXRb:RXRa (NR concentration 270 nM, RXRa partner concentration 90 nM)
# In short: as §1
# [5] = tested on: LXRb homodimer (NR concentration 270 nM)
# In short: as §1
# [6] = tested on: PPARa:RXRa (NR concentration 270 nM, RXRa partner concentration 90 nM)
# In short: as §1
# [7] = tested on: PPARg:RXRa (NR concentration 180 nM, RXRa partner concentration 90 nM)
# In short: as §1
# [8] = tested on: PPARg:RXRa 270nM:90nM, anti-RXR (NR concentration 270 nM, RXRa partner concentration 90 nM)
# In short: as §1
# [9] = tested on: PPARg:RXRa 30nM:10nM, anti-RXR (NR concentration 30 nM, RXRa partner concentration 10 nM)
# In short: as §1
# [10] = tested on: PPARg:RXRa 90nM:30nM, anti-RXR (NR concentration 90 nM, RXRa partner concentration 30 nM)
# In short: as §1
# [11] = tested on: PPARg:RXRa DBDmut IVT, anti-RXR (DBD mutation: RXRa K156A/R161A, NR concentration 270 nM, RXRa partner concentration 90 nM)
# In short: as §1
# [12] = tested on: PPARg:RXRa IVT, anti-PPARg (NR concentration 270 nM, RXRa partner concentration 90 nM)
# In short: as §1
# [13] = tested on: PPARg DBDmut:RXRa IVT, anti-PPARg (DBD mutation: PPARg1 K132A/R137A, NR concentration 270 nM, RXRa partner concentration 90 nM)
# In short: as §1
# [14] = tested on: PPARg DBDmut IVT, anti-PPARg (DBD mutation: PPARg1 K132A/R137A, NR concentration 270 nM)
# In short: as §1
# [15] = tested on: PPARg homodimer (NR concentration 180 nM)
# In short: as §1
# [16] = tested on: PXR:RXRa (NR concentration 270 nM, RXRa partner concentration 90 nM)
# In short: as §1
# [17] = tested on: PXR homodimer (NR concentration 270 nM)
# In short: as §1
# [18] = tested on: RARa:RXR (NR concentration 270 nM, RXRa partner concentration 90 nM)
# In short: as §1
# [19] = tested on: RARa homodimer (NR concentration 270 nM)
# In short: as §1
# [20] = tested on: RARb:RXRa (NR concentration 270 nM, RXRa partner concentration 90 nM)
# In short: as §1
Sequence,PBM binding z-score [1],PBM binding z-score [2],PBM binding z-score [3],PBM binding z-score [4],PBM binding z-score [5],PBM binding z-score [6],PBM binding z-score [7],PBM binding z-score [8],PBM binding z-score [9],PBM binding z-score [10],PBM binding z-score [11],PBM binding z-score [12],PBM binding z-score [13],PBM binding z-score [14],PBM binding z-score [15],PBM binding z-score [16],PBM binding z-score [17],PBM binding z-score [18],PBM binding z-score [19],PBM binding z-score [20]
TCGAGTGGGTTACCAATGGGGCATTCAGCTTTCT,-1.28,0.53,-0.905,0.75,-0.956,0.859,-0.273,0.677,0.872,0.607,2.12,1.77,-0.245,-0.482,-0.73,-0.197,-0.99,-0.236,-0.45,0.353
TATACAGGGTCAACGGCCAGAGTACGAATGTCGA,6.91,5.76,2.15,4.65,2.1,5.54,6.79,6,3.43,5.19,2.91,4.6,4.74,3.03,4.05,3.93,0.74,5.15,1.33,4.52
CGAACGAGGGCATCAGTTGATAGCAAATGCCGAT,0.292,0.0604,-0.396,0.107,-0.651,1.19,1.1,0.934,-0.0649,0.293,2.85,1.94,-0.013,-0.142,-0.115,0.166,0.152,0.224,-0.261,2.03
CCATACAGGTGAAAGGTAACTCAGTCTGGTACGC,0.917,0.86,0.0219,1.34,0.147,4.47,7.97,7.64,6.75,8.48,4.44,4.52,0.453,0.514,1.27,1.12,0.206,1.99,0.894,1.44
ATCTCTAGGTAAAGTCCAGTGAAAGATCGATAGA,0.403,0.465,0.0712,-0.241,1.11,0.175,0.232,0.48,0.421,0.165,2.45,1.54,1.13,0.971,0.584,-0.13,0.187,-0.113,0.971,0.414
ATATGTAGGTAATCGGGTCATTCAGTTTGCGCAT,1.83,1.79,0.62,2.26,0.648,4.67,6.27,5.56,3.33,4.77,7.17,7.38,2.95,2.04,1.76,2.84,6.06,2.79,1.35,1.6
CCTGCTAGGTCAATGGTCAGATAAAGCAGCTCGC,2.9,2.29,0.316,1.61,-0.124,3.15,4.67,5.1,2.77,4.96,4.27,4,-0.328,-0.659,1.01,0.646,-0.497,1.44,0.218,3.65
GTACCAAGGTGAAGAGGTCGTTGATGAGTAGGCG,1.67,1.32,0.0368,1.13,-0.425,3,1.95,2.49,0.544,1.72,1.79,2.51,-0.57,-0.181,1.37,2.15,0.607,2.68,-0.129,2.35
GCTGCTAGGTCAACTGCTGGTCAGCTAAAGCTCG,4.1,3.03,0.0225,1.95,-0.0517,3.53,2.54,2.94,0.291,1.66,5.01,4.38,-0.67,-1.29,0.927,1.25,-0.956,2.52,-0.88,4.34
TCTTATAGATCAACAGGAGGTTAAGAAAGATCGA,0.826,1.6,0.457,1.36,0.165,1.6,0.533,2.08,3.48,2.93,2.24,0.332,0.51,0.867,0.452,0.958,0.0264,1.46,0.64,0.877
GATACAGGGTCAAGGCCGGAGTACGCGTATTGAT,6.13,4.13,0.0137,3.51,-0.495,5.66,5.78,5.32,1.81,3.85,2.69,3.81,-0.0401,0.122,1.8,3.56,0.0329,4.01,0.567,4.55
TTACCAAGGTGGGCTGAGGTCGTTGATCCAACTC,1.56,0.463,-0.083,0.938,-0.656,0.97,-0.473,0.212,-0.219,-0.0469,-0.241,0.386,-0.362,-0.213,-0.101,2.86,0.257,1.14,0.0238,0.446
TCTTGTAGATCAAGAGAGGTTAAGAAAGTGCGCT,0.516,3.28,0.0219,1.46,-0.672,1.44,-0.217,1.2,2.19,1.72,0.899,0.319,-0.033,-0.382,-0.0736,2.95,0.139,1.6,-0.753,0.635
TAGCCTAGGTAATTCAGGGGCCAGTATAGAAAGC,-0.449,-0.444,-0.517,-0.109,-0.53,-0.0424,0.145,-0.169,-0.327,-0.103,-0.0164,0.234,0.0188,-0.116,-0.334,-0.507,-0.545,-0.256,-0.299,0.0227
AGAATGAGGTTAAGACCAGGGAAACAGAATACAT,2.32,1.88,-0.015,1.61,-0.233,3.48,2.1,2.15,0.945,1.71,2.74,2.42,1.4,1.16,0.773,1.03,0.319,1.92,0.687,1.85
CGTAGTTGGTCAAGGTCACACACGCTATAGGTAC,4.12,3.72,1.39,3.6,0.592,4.13,3.4,3.54,1.47,2.64,1.92,3.93,0.825,0.313,2.32,4.02,1.11,4.18,1.01,4.18
TCTAGAAGGCCAGAGGGTCACTCAAGAGGTACGG,1.32,1.11,-0.432,1.28,-0.671,2.5,1.33,2.98,3.24,3.02,1.75,0.693,-0.301,0.186,1.22,1.64,0.0475,2.54,0.19,2.68
TTACCAAGGTGAGCTGACGTCGTTGATCCAACTC,-0.0042,-0.397,-0.855,-0.446,-0.946,0.149,0.0549,0.41,-0.0176,-0.026,0.771,1.43,-0.733,-0.641,-0.886,-0.363,-0.913,-0.1,-1.03,0.866
ATCGAAAGGTCGAGGTGTGTATAGAGAAAGGGAA,3.92,3.39,0.47,2.82,0.483,4.43,2.6,3.16,1.2,2.19,0.539,1.92,1.19,0.613,1.6,2.17,0.958,3.25,1.16,4.03
TTACCAAGGTGAGAGGTCGTTGATGCACGCCTTG,1.86,1.62,0.0582,1.46,-0.758,3.59,6.22,6.4,4.84,6.5,1.49,4.04,0.616,0.0764,1.63,2.47,0.681,3.06,-0.505,2.33
CCTACTGCGCCACGAAAGGTCATTGATTCAGTGA,3.86,5.05,5.64,4.54,2,4.35,1.08,3.21,0.979,1.98,0.564,1.65,1.03,0.0242,4.6,5.41,2.88,5.88,2.27,3.86
GCTGCTAGGTCAACGGATGGTCAGCTAAAGCTCG,3.29,2.35,-0.22,1.34,-0.253,3.2,2.58,2.83,0.601,2.06,4.91,3.99,0.0458,-0.872,1.84,1.21,-0.834,2.51,-0.435,4.19
CAAACTAGGTCAAAGGTCTAAGTCGAGCCAACCA,5.29,4.37,0.54,3.21,0.734,6.51,12,10,9.99,11.8,8.53,8.69,8.12,5.58,7.53,3.11,0.0192,4.84,0.718,3.91
GGAACGAGGGCAAAGTTGATAACATCTGTCGACG,1.57,1.1,-0.134,1.12,-0.18,4.13,7.22,7.08,6.1,7.67,3.83,4.15,0.399,0.51,1.5,1.23,0.336,1.49,0.102,2.25
TCTTGTAGCTCAAGCAGGTTAAGAAAGCCTGAGT,-0.423,-0.287,-0.662,0.0107,-0.909,0.461,-0.708,0.77,2.04,1.39,0.652,-0.0591,-0.768,-0.282,-1.23,-0.102,-0.596,-0.128,-0.944,-0.012
ATCGAAAGGTCGACGAGGTGAGTATTCACCGTTT,4.22,3.41,-0.275,2.63,0.0468,4.26,2.45,2.99,1.55,1.94,0.554,2.07,1.07,0.398,0.854,2.94,0.386,3.29,-0.0728,3.91
TTATATAGGTAAAAGGTGAAAGTCGGTGTGGTAA,2.14,1.87,0.372,2.02,-0.0123,6.3,10.6,9.28,9.36,10.3,7.08,6.76,2.28,1.42,2.84,1.91,0.453,3.15,1.5,1.86
TCGACTAGGTTAGGGGCATTCAGAATGGCGTCGA,0.141,0.372,-0.304,0.803,-0.322,1.38,1.35,2.49,1.74,2.17,2.47,1.86,0.0313,-0.271,0.688,0.539,-0.0457,0.602,-0.239,1.26
TATACAGGGTCAAACGCCAGAGTACGAATGTCGA,7.58,6.35,3.43,5.2,3.15,6.3,7.33,6.79,3.84,5.94,2.52,4.64,3.59,3.04,3.53,4.49,0.94,5.61,0.721,4.45
